Screen size: about 1,300 compounds; about 100 (7.7%) were called active. Another 19% or so got no clear call; they are omitted. Only a sample is shown. Unmarked numbers belong to inactive results. The call rests on the fitted dose curve; in most records, active means well fitted activation curve with a large enough effect; inconclusive means small, poorly fitted or top-dose-only effect; inactive means no such curve, though single readings can be large or run the other way.
The compounds below were run against Luciferin 4-monooxygenase (Photinus pyralis) (UniProt P08659) (assay: Firefly luciferase (FLuc-C-HiBiT) SDR gain of signal screen - without ATP). Conditions: Purified FLuc-C-HiBiT, Nano-Glo HiBiT luminescence, no ATP; series mostly up to 32.7 µM; activation (signal gain): at the top concentration.
Excerpt: PI: James Inglese Ph.D. National Center for Advancing Translational Sciences (NCATS), National Institute of Health (NIH), Maryland Discovery and optimization of novel protein-binding ligands underlies many of the methods and applications of biology, drug discovery, clinical diagnostics, and environmental toxicology. Assays for detecting the interaction of, for example, a molecule with a macromolecular target also referred to here as the target of interest (TOI) is dependent on a compatible output technology. Depending on the nature and knowledge surrounding the TOI, whether a receptor, enzyme, regulatory subunit or scaffold, or a sequence-defined nucleic acid folded into a complex tertiary structure, assay strategies can vary widely. Here we exploit ligand-biased changes in the structural dynamics of the target protein to control reporter alpha complementation allowing a non-competitive, non-functional, non-separation measure of ligand-target interaction. […] Secondly, we show the specificity and sensitivity of the SDR for the Abelson tyrosine kinase (ABL1) compared to the serine/threonine protein kinase A, using an enriched chemical library of 128 compounds selected, in part, for activity annotated with ABL1 kinase activity using the Pharos database (3). References: (1) A. S. Dixon et al., NanoLuc Complementation Reporter Optimized for Accurate Measurement of Protein Interactions in Cells. ACS Chem Biol 11, 400-408 (2016). […] Chemistry & Biology, 19, 1060 - 1072 (2012). (3) K. J. Kelleher et al., Pharos 2023: an integrated resource for the understudied human proteome. Nucleic Acids Res 51, D1405-D1416 (2023).
1. Reagent. Dispense 4 uL FLuc-C-HiBiT enzyme-buffer solution per well at a final enzyme concentration of 10 nM with or without 10 uM ATP into columns 2-48 of white, solid bottom medium bind 1536-well plates (Greiner Bio-One) by BioRaptr 2. Dispense respective buffer without enzyme at 4 uL/well in column 1 of assay plates. 2. Compounds. Library compounds and PTC124 control added at 23 nL per well, transfer by Pin Tool. 3. Incubation. Incubate enzyme and compounds at room temperature for >30 min, protect from light. 4. Reagent. (SDR assay) Add 3 uL/well of Nano-Glo HiBiT reagent (Promega) to assay plates for SDR assay without ATP. 5. Incubation. Incubate enzyme and substrate or detection reagent at room temperature for 5-10 min, protect from light. 6. Detector. HiBiT SDR assay measured using CCD-based camera (ViewLux) with settings as follows: Exposure, 1 sec; Gain, High; Speed, Slow; Binning, 2X. REFERENCES: Inglese J, Shamu CE and Guy RK, Reporting data from high throughput screening of small molecule libraries, Nature Chemical Biology, 2007, 3(8): 438-441. doi.org/10.1038/nchembio0807-438.
Further: nearly all actives have a fitted effect of over 55% in size.
Potency means the concentration at half of the fitted maximal effect.

Sequence of Luciferin 4-monooxygenase (Photinus pyralis) (P08659 whole entry, looked up): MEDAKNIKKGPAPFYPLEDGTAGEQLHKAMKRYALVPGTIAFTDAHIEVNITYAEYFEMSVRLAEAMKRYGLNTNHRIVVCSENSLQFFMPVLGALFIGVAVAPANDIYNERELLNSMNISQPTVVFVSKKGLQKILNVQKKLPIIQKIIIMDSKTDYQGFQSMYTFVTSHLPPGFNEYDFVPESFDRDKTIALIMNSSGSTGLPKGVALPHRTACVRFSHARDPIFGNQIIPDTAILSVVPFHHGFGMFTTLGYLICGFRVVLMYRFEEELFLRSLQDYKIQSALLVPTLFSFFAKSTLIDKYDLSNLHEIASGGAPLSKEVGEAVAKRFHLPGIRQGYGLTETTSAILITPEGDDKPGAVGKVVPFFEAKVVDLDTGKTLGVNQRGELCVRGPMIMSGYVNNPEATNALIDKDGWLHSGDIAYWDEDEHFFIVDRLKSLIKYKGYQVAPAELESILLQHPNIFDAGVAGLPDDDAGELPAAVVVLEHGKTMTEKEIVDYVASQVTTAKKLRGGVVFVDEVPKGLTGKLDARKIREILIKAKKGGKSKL

| Structure (SMILES) | activation (signal gain) | Potency |
| --- | --- | --- |
| CC(C)C(=O)Nc1cc(-c2nc3ccccc3s2)ccc1Cl | 11.7% |  |
| Cc1cc(C)n(CCC(=O)N2CCC(Cc3noc(C4CC4)n3)C2)n1 (centres undefined) | 9.71% |  |
| CC(=O)Oc1ccccc1C(=O)Nc1ccc(-c2nc3ccc(C)cc3s2)cc1 | 20.9% |  |
| Cc1nn(-c2ccc(C(C)(C)C)cc2)c(C)c1[C@@H]1C=C[C@@H](NC(=O)c2ccco2)C1 | 9.96% [at 49.3 µM] |  |
| Cc1cccc(-c2cccc(NC(=O)C3CCCN(C(=O)CC(F)(F)F)C3)c2)c1 (centres undefined) | 12.4% |  |
| Cn1ccnc1CN1CCc2nc(C(=O)Nc3ccccc3)oc2CC1 | 18.4% [at 49.3 µM] |  |
| OCC1CCCN(c2ncnc3c2cnn3-c2ccccc2)C1 (centres undefined) |  | 1.76 µM (active) |
| COc1ccccc1OC1(C(=O)O)CCN(c2ncnc3nc[nH]c23)CC1 | 11.8% |  |
| Cc1ccc(Cl)cc1-n1ncc2c(N3CCC(C(N)=O)CC3)ncnc21 | 12% |  |
| Cc1nn(-c2ccc(C(C)C)cc2)c(C)c1[C@@H]1C=C[C@@H](NC(=S)NCC(C)C)C1 | 13.7% [at 49.3 µM] |  |
| Cc1ccc(C2Cn3nnc(C(=O)N4CCC(C(=O)NCCc5ccccc5)CC4)c3CO2)cc1 (centres undefined) | 9.42% |  |
| O=C(NCC1CC1)C1CCN(C(=O)c2ncn3c2COC(c2ccccc2)C3)CC1 (centres undefined) | 12.6% |  |
| C[S+](=O)([O-])CCn1ncc2cc(OCc3cccc(-c4ccccc4)c3)ccc21 | 15.9% [at 49.3 µM] |  |
| O=C(NCc1ccc(F)c(Cl)c1)C1CCN(C(=O)c2ncn3c2COC(c2ccccc2)C3)CC1 (centres undefined) | 12% |  |
| O=C(Nc1ccccc1)c1nc2c(o1)CCN(Cc1cccc(Cl)c1)CC2 | 18.4% [at 49.3 µM] |  |
| O=C([C@@H]1C[C@@H](O)[C@H](O)[C@@H]2NC(=S)N(c3ccc(OC(F)(F)F)cc3)[C@@H]21)N1CCCCC1 | 18.3% |  |
| O=C(NCc1ccccc1)C1CCN(C(=O)c2ncn3c2COC(c2ccccc2)C3)CC1 (centres undefined) | 16.6% |  |
| O=C(CCCc1ccccc1)N1CCC2(CC1)CC(O)CCO2 (centres undefined) | 21.2% |  |
| CN1CCN(C[C@@H]2CN(C(=O)CCCc3ccccc3)C[C@@H]2CO)CC1 | 8.6% |  |
| COc1ccc(CC(=O)Nc2ccc(-c3nc4ccccc4s3)c(C)c2)cc1 | 11.5% |  |
| COc1ccc(-c2cc(N3CCCC(NC(=O)c4ccsc4)C3)n[nH]2)cc1 (centres undefined) | 19.3% |  |
| Cc1nnn2c(C(=O)NC3CC3)cccc12 | 15.7% [at 65.7 µM] |  |
| Oc1ccc(-c2nc(C3CC3)nc3c2CCN(Cc2cccc(F)c2)CC3)cc1 | 9.06% |  |
| Fc1ccc(Nc2nc(-c3ccccc3F)no2)cc1 | 22% |  |
| Cc1ccc(-c2nnc(SCc3ccccc3C)o2)cc1 | 13.5% |  |
| Cc1nn(-c2ccc(C(C)C)cc2)c(C)c1[C@@H]1C=C[C@@H](NC(=O)Nc2ccccc2)C1 | 14.5% [at 49.3 µM] |  |
| COc1ccc(C)cc1NC(=O)Nc1cccc(-c2ccc(N3CCCCC3)nn2)c1 |  | 8.81 µM (active) |

| Structure (SMILES) | activation (signal gain) | Potency |
| --- | --- | --- |
| Cc1ccc(C(=O)Nc2ccc(-c3nc4ccccc4s3)c(O)c2)cc1 | 15.8% |  |
| Cc1ccc(-n2ncc3c(N4CCC(C(N)=O)CC4)ncnc32)cc1 | 15.7% |  |
| COc1cc(F)ccc1-c1ccc(COc2ccc3c(cnn3CCC(=O)O)c2)cc1 | 10.6% [at 49.3 µM] |  |
| COc1cccc(-c2nc3ccc(-c4ccc5c(c4)OCO5)cc3o2)c1OC | 24.4% |  |
| CCOC(=O)C1CCN(C(=O)c2cccc3c2CCN3C(=O)Nc2ccccc2)CC1 | 16.3% |  |
| CCc1cccc(NC(=O)c2cc(-c3ccccc3)n[nH]2)c1 | 25.8% |  |
| CN1c2cc(C(=O)Nc3ccccc3)ccc2C(=O)N2CCCCCC21 (centres undefined) | 17% |  |
| Cc1ccc(-c2nc(C(=O)N(C)Cc3ccccc3)no2)cc1 | 13.1% |  |
| Cc1cc2nn(-c3ccc(Cl)cc3)nc2cc1NC(=O)C(C)C | 17.2% |  |
| CCNC(=O)C1C(c2cccc(NC(=O)c3ccc(OC)cc3)c2)OC(=O)N1Cc1ccc(C)cc1 (centres undefined) | 19.8% |  |
| COc1ccc(-c2nc3ccccc3s2)cc1NC(=O)COc1ccccc1C | 7.67% |  |
| OC1(CN2CCCCC2)CCN(c2nc3ccccc3s2)C1 (centres undefined) | 16% |  |
| O=C(NC1CCN(c2cc(-c3ccc(F)cc3)[nH]n2)C1)c1cc2ccccc2[nH]1 (centres undefined) | 18.6% |  |
| CNc1nc(C(=O)NCc2ccc3[nH]c(-c4ccc(F)cc4)c(C)c3c2)cs1 | 13.1% |  |
| CC(=O)c1nn(-c2ccc(OC(F)(F)F)cc2)nc1Nc1ccccc1 | 14.5% |  |
| Cc1nn(-c2ccc(C(C)C)cc2)c(C)c1[C@@H]1C=C[C@@H](NC(=O)CC2(CC(=O)O)CCCC2)C1 | 15.4% |  |
| CC(=O)c1ccc(NC(=O)CSc2nnc(NC(=O)Nc3ccccc3)s2)cc1 | 19.1% |  |
| OCCN1CCN(c2nc(N3CCCCC3)c3cnn(-c4ccc(Cl)cc4)c3n2)CC1 | 11.8% |  |
| Cc1cccc(C(=O)Nc2ccc(-c3nc4ccccc4s3)c(C)c2)c1 | 21.9% |  |
| Cc1ccc(Nc2c(-c3ccc(N(C)C)cc3)nc3nc[nH]n23)cc1 | 18.3% |  |
| O=C(/C=C/c1ccccc1)Nc1cc(-c2nc3cc(Cl)ccc3o2)ccc1Cl | 14.8% |  |
| O=C(CSc1ccc(F)cc1)Nc1ccccc1-c1nc2ccccc2s1 | 10.6% |  |
| O=C(COc1ccc(Cl)cc1)Nc1ccc(-c2nc3cc(Cl)ccc3o2)c(O)c1 | 11.7% |  |
| CC(=O)Nc1ccc(NC(=O)CCCc2nc(-c3ccc(C(C)(C)C)cc3)no2)cc1 | 24.7% |  |
| Oc1cccc(-c2cc3c(cn2)CN(Cc2cccnc2)CCN3)c1 | 18.1% [at 49.3 µM] |  |
| Cc1ccc2cc(CN3CCN(CC(N)=O)CC3)c(-c3cccs3)nc2c1 | 17.7% |  |
| OCc1cccc(-c2cc3c(cn2)CN(Cc2ccccc2)CCN3)c1 | 19.2% [at 49.3 µM] |  |
